Source: PubChem BioAssay
PrP 5UTR inh – inhibition of PrP 5' UTR reporter expression; AID 488862; hit rate 0.35% among 340,000; inhibition, % (test concentration not listed); cell-based PrP 5' UTR mRNA reporter, plate reader; in the data active = inhibition above about 52%; note: 0 = median of the neutral control wells
Y pestis TopoI – inhibitors of Yersinia pestis topoisomerase I; Y. pestis Topo-I cleavage product accumulation, plate reader; activity, % at 10 µM; hit rate 0.064% among 360,000; AID 504884; in the data active = activity above about 50%, passing the limit was not always enough
FadD28 binding – blocks FadD28 binding to the bisubstrate probe; fluorescence polarization; inhibition, % at 12.5 µM; hit rate 0.22% among 360,000; in the data active = inhibition above about 8.5%, passing the limit was not always enough
BioA inh – inhibitors of Mycobacterium tuberculosis BioA enzyme; AID 602481; hit rate 0.096% among 360,000; inhibition, % at 9.99 µM; purified M. tuberculosis BioA enzyme, plate reader; in the data active = inhibition above about 40%
PfHsp40 yeast – restores yeast growth despite PfHsp40 toxicity. S. cerevisiae expressing PfHsp40, growth rescue, ATP luminescence. growth rescue, % at 12.5 µM. hit rate 0.68% among 340,000. AID 504582; in the data active = growth rescue above about 28%, passing the limit was not always enough;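 note: yeast W303a lacking pdr1 and pdr3 grown in galactose medium; growth measured after three days at 30 °C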
Starred values were filed as active, the others as inactive; ? = inconclusive; . = no result shown. An excerpt weighted towards active compounds, which were near 1.1% of everything screened.

SMILES	PrP 5UTR inh	Y pestis TopoI	FadD28 binding	BioA inh	PfHsp40 yeast
COC(=O)C1=C(C(=O)OC)SC2(S1)C(C(=O)OC)=C(C(=O)OC)SC1=C2c2cc(C)cc(C)c2NC1(C)C	-13.8	5.6	-3.5	-0.6	0.8
O=C(NC(=S)Nc1cc([N+](=O)[O-])ccc1O)c1cccnc1	55.5*	1.6	-3.7	.	-1.7
CCCC#Cc1cnc2c(c1)C(=O)N([C@@H](C)CO)C[C@H](C)[C@@H](CN(C)C(=O)Nc1cc(F)ccc1F)O2	.	.	.	4.1	.
CN(CCO)c1ccc(C=NNc2ccc([N+](=O)[O-])cc2S(=O)(=O)Nc2ccccc2C(=O)O)cc1	.	1.9	31.8*	12.2	.
CO[C@@H]1CN(C)C(=O)c2ccc(NC(=O)C3CCOCC3)cc2OC[C@H](C)N(CC2CC2)C[C@H]1C	.	.	.	-2.0	.
O/N=C/c1cc(Br)ccc1OCc1cccc(F)c1	-3.9	3.9	-1.6	2.4	279.2*
C[C@@]12C(=O)Nc3ccc(Br)cc3C(=O)N1[C@H]1c3cc(Cl)ccc3OC[C@@H]1[C@@H]2c1ccccc1	-11.8	1.6	-6.3	-0.9	-0.5
CN1CCN(C(=O)C[C@@H]2CC[C@@H]3[C@H](COC[C@@H](O)CN3Cc3ccc(Oc4ccccc4)cc3)O2)CC1	.	.	.	0.8	.
O=C(/C=C/Nc1ccccc1)c1ccc(Cl)cc1Cl	-13.6	3.4	0.4	-0.7	0.4
CCN(CC)C(=O)C1CC(=O)N(c2ccc(F)c(Cl)c2)C1 (configuration not stated)	-19.2	-1.6	-4.5	.	40.0*
NS(=O)(=O)c1ccc(N=Nc2c(O)c(C(=O)O)cc3ccccc23)cc1	-20.2	-17.0	4.7	-0.2	-1.0
COc1cccc(NC(=O)N[C@H]2CC[C@H](CC(=O)NCc3ccccn3)O[C@H]2CO)c1	.	.	.	-3.9	.
CO[C@H]1CC[C@@H]2CCN(C)C(=O)[C@H](C)[C@@H](OC)CN(C)C(=O)c3cccc(C#N)c3OC[C@@H]1O2	.	.	.	-0.7	.
CCN(Cc1cc(=O)n2ccsc2n1)c1cccc2ccccc12	-13.2	22.6	-1.0	.	178.2*
Cc1ccc(SCc2cc(=O)c3c(=O)n(-c4ccccc4)[nH]c3[nH]2)cc1	-14.6	-1.2	16.6*	1.4	1.1
O=[N+]([O-])c1ccc(-c2nc(-c3cccs3)c(-c3cccs3)[nH]2)cc1	-26.5	-34.7	-3.6	-1.8	437.9*
O=C(Nc1cccc(Cl)c1)ON=C1c2ccccc2-c2ccccc21	-33.6	-3.0	-3.9	.	36.6*
CCc1cccc2sc(N3CCN(C(=O)c4ccc([N+](=O)[O-])o4)CC3)nc12	-55.6	24.6	-2.7	-0.2	38.7*
O=S1(=O)CCC(NS(=O)(=O)/C=C/c2ccccc2)C1 (configuration not stated)	-6.2	-8.2	-0.1	.	-0.8
c1ccc(-c2nc3ccccc3[nH]2)cc1	-43.1	18.9	-4.3	-0.8	-0.5
Cc1c2cc(O)c(=O)cc-2oc2cc(O)c(O)cc12	1.2	-16.6	11.6*	-65.8	-0.1
COc1ccc(Nc2nc(-c3cc4cccc(OC)c4oc3=O)cs2)cc1	-23.3	-8.5	-1.3	.	-0.2
COc1cc(/C=C/[N+](=O)[O-])ccc1OC(=O)c1cc2ccccc2oc1=O	-16.9	0.7	-1.7	-2.8	117.6*
O=C(Nc1ccccc1Cl)c1ccccc1	-36.4	5.8	-1.1	.	-0.4
C[C@@H]1CCCCO[C@H](CN(C)C(=O)Cc2ccccc2)[C@H](C)CN([C@@H](C)CO)C(=O)c2cc(NC(=O)Nc3ccc4c(c3)OCO4)ccc2O1	.	.	.	-1.6	.
SMILES	PrP 5UTR inh	Y pestis TopoI	FadD28 binding	BioA inh	PfHsp40 yeast
CSc1ccc(S(=O)(=O)NC2CC3CCC2C3)cc1 (configuration not stated)	-14.3	11.4	0.8	1.6	77.9*
CC1=CC(=O)C(C(C)C)=C/C1=N/OS(=O)(=O)c1ccccc1	-8.2	2.4	-2.3	-0.9	346.1*
CN(C)C(=O)[C@H]1[C@H](CO)[C@H]2Cn3c(ccc(C4=CCCC4)c3=O)[C@H]2N1C(=O)Cc1cccnc1	.	.	.	-1.5	.
C[C@H](CO)N1C[C@H](C)[C@@H](CN(C)C(=O)Nc2ccc(F)cc2)Oc2ncc(Br)cc2C1=O	.	.	.	-0.8	.
NC(N)=N/N=C/c1ccc(N(c2ccccc2)c2ccccc2)cc1	-14.9	-42.7	1.0	-1.8	105.5*
CCOC(=O)NC(=O)/C(C#N)=N\Nc1cccc(OC)c1	-13.8	3.9	-0.7	.	0.2
Cc1nn(-c2cccc(C(F)(F)F)c2)c(Cl)c1/C=N/Nc1cccc(C(=O)O)c1	19.1	3.1	?	.	4.3
Cc1cnc(C(=O)OCC(=O)Nc2c(Cl)cc(Cl)cc2Cl)cn1	-27.6	-0.1	-2.1	-1.5	63.3*
O=C(C[C@@H]1CC[C@H]2[C@@H](COC[C@@H](O)CN2S(=O)(=O)c2ccccc2)O1)N1CCOCC1	.	.	.	-2.3	.
Cc1cc(/C=N/n2c(COc3ccccc3C)nc3ccccc3c2=O)c(O)c([N+](=O)[O-])c1	-19.0	-4.6	-3.6	.	56.8*
O=C(Nc1ccccc1-c1nnn(CC(=O)N2CCOCC2)n1)c1ccccc1F	-10.4	-2.2	0.5	.	41.8*
COc1ccc(C(=O)N2CCN(c3ncnc4c(-c5ccccc5)nsc34)CC2)cc1	-23.3	-3.1	0.2	-2.5	0.9
Cc1ccc(NC(=O)Cn2nnc(-c3ccccc3NC(=O)c3cccs3)n2)cc1	-23.9	7.8	-2.7	-1.4	0.8
O=C(c1ccncc1)N1CC[C@@H]2[C@@H](CO)Nc3ccc(-c4ccccc4)cc3[C@@H]21	.	.	.	10.0	.
Clc1ccc(-c2n[nH]c3c2CCC3)cc1Cl	-11.5	22.5	-3.0	-1.1	241.1*
CCOC(=O)[C@@H]1[C@H]2COc3ccccc3[C@H]2N2C(=O)N(c3ccc(C(F)(F)F)cc3)C(=O)[C@]12C	-31.9	11.0	-5.8	-0.2	92.2*
Cc1ccc(F)c(NC(=O)/C(C#N)=C(\O)c2ccc(C(C)(C)C)cc2)c1	-8.0	0.4	29.3*	.	0.0
CC(C)NC(=O)Nc1ccc2c(c1)C(=O)N(C)[C@@H]1CC[C@@H](CC(=O)NCc3ccc(F)cc3)O[C@H]1CO2	.	.	.	-1.1	.
CC(=O)Nc1ccc(C=NNc2ccc(S(=O)(=O)Nc3ccccc3C(=O)O)cc2[N+](=O)[O-])cc1	-4.9	-2.9	27.5*	7.5	8.1
CO[C@H]1CC[C@@H]2CCOc3ccc(C#N)cc3C(=O)N(C)C[C@H](C)C(=O)N(C)C[C@@H]1O2	.	.	.	-0.3	.
N=c1n(Cc2ccccc2)c2ccccc2n1CC(O)c1ccco1 (configuration not stated)	-2.8	0.9	13.5*	-11.1	-0.4
O=C(Oc1c(Cl)cc(Cl)c2cccnc12)c1cccs1	4.0	19.3	-5.4	-0.8	341.4*
O=C(C1CCOCC1)N1C[C@@H]2[C@H](c3ccccc31)[C@@H](CO)N2C(=O)c1ccccc1	.	.	.	-2.8	.
CCOC(=O)C(NCc1ccc2c(c1)OCO2)(NC(=O)c1ccccc1)C(F)(F)F (configuration not stated)	-22.3	4.0	-0.5	-1.4	44.8*
